High-throughput results deposited in PubChem by National Center for Advancing Translational Sciences (NCATS).
AmpC no deterg: blocks E. coli AmpC beta-lactamase in detergent-free assay; P00811; AmpC nitrocefin hydrolysis, absorbance 480 nm, 0.0001% Triton; Potency, µM (series often up to 57.1 µM), for inactives: at the highest dose activity change, negative = inhibition, usual class: inhibitors; hit rate 0.52% among 330,000; AID 485341;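 further: plate controls were no compound for no effect and no enzyme for full effect; nearly all actives have a fitted effect of over 20% in size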
Target sequence (P00811 whole entry, looked up): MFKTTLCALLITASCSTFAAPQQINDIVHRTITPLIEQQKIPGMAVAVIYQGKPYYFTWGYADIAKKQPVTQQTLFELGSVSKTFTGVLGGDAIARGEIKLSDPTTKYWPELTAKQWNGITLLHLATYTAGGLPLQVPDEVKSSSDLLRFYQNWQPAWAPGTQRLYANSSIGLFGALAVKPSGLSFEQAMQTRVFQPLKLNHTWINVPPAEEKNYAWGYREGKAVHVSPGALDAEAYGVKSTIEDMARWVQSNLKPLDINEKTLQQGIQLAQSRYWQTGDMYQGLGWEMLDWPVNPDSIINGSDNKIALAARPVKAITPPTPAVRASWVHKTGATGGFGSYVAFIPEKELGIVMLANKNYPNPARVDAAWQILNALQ
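20 mM phosphate pH 7.0 + 0.01% (detergent screen) or 0.0001% Triton X-100; 5.3 nM AmpC reagent; cpd preinc 15 min RT; nitrocefin (800 uM stock) to start; A480 q20 s × 4 min; Activity was normalised to no-enzyme and no-compound control wells.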
AmpC detergent: blocks E. coli AmpC beta-lactamase in detergent assay. P00811. AmpC hydrolysis of nitrocefin, absorbance 480 nm, 0.01% Triton. Potency, µM (series often up to 114 µM), for inactives: at the top dose activity change, negative = inhibition, actives largely listed as inhibitors. hit rate 0.041% among 370,000. AID 485294;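 further: 0% = no-compound wells and -100% = no-enzyme wells; nearly all actives have a fitted effect of over 25% in size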
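20 mM phosphate pH 7.0 + 0.01% (detergent screen) or 0.0001% Triton X-100; 5.3 nM AmpC reagent; cpd preinc 15 min RT; nitrocefin (800 uM stock) to start; A480 q20 s × 4 min; Activity was normalised to no-enzyme and no-compound control wells.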
Sm TGR block: S. mansoni TGR enzyme inhibition. Potency, µM (highest dose often 114 µM), inactives show top-dose activity change, negative = inhibition, actives largely listed as inhibitors. purified TGR, DTNB reduction, TNB absorbance 405 nm. hit rate 3% among 360,000. AID 485364; further: nearly all actives have a fitted effect of over 60% in size
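Kinetic colorimetric format: TGR-catalysed, NADPH-driven DTNB reduction monitored via TNB absorbance. Enzyme dispensed at 20 nM; compound exposure 15 min at room temperature before reaction start.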
* hit, by the source's call; u = inconclusive; x = no result shown. An excerpt weighted towards active compounds, which were near 3.3% of everything screened. The call rests on the fitted dose curve; in most records, active means well fitted curve in the direction sought with a large enough effect; inconclusive means small, poorly fitted or top-dose-only effect, or another doubt; inactive means no such curve, though single readings can be large; an effect the other way counts as inactive or inconclusive. Unless noted, on the % scale 0 is the no-effect control and ±100 the full control effect; potency means the concentration at half of the fitted maximal effect.

SMILES | AmpC no deterg | AmpC detergent | Sm TGR block
Cc1ccc(S(=O)(=O)c2nc(-c3ccccc3)oc2N2CCCC2)cc1 | -22% | -12% | 2µM*
O=C(NC(=S)Nc1ccccc1Br)c1ccco1 | -16% | 4% | 35µM*
CCOC(=O)Cn1nc(C)c(NC(=O)COc2ccc(Cl)cc2C)c1C | x | -1% | 0%
O=C(Cn1ncc2c(Cl)cccc21)NCc1cccc(Br)c1 | x | u | 11%
CCS(=O)(=O)c1ncc(N(Cc2ccccc2)Cc2ccco2)c(C(=O)Nc2cccc(Cl)c2C)n1 | x | 0% | 0%
O=C(N/C(=C\c1ccccc1)C(=O)N1CCOCC1)c1ccco1 | 7% | 1% | 8%
Fc1ccccc1-n1ncc2c1ncn1nc(Cc3ccccc3)nc21 | x | -4% | 1%
O=C(C1=C[C@@H](c2ccc(C(F)(F)F)cc2)C[C@@H](OCc2ccc(CO)cc2)O1)N1CCN(Cc2ccccc2)CC1 | 127% | 9% | 35µM*
CCCC(=O)NC(c1ccc(C)cc1)c1ccc2cccnc2c1O (stereo not drawn) | -27% | 6% | 9%
O=C(O)/C=C/C(=O)NCc1ccccc1 | 5% | -13% | 50µM*
CCCCCn1c(CCCNC(=O)c2ccccc2)nc2ccccc21 | x | -4% | 0%
Cc1cccc(C(c2sc3nc(-c4ccco4)nn3c2O)N2CCN(Cc3ccccc3)CC2)c1 (stereo not drawn) | x | 12% | 1%
CCC1CCCCN1CC(=O)N1CCCc2c1c(=O)oc1ccc(OCc3ccccc3)cc21 (stereo not drawn) | x | 0% | -3%
Cc1ccc(NC(=O)C(=O)NCc2ccccn2)cc1 | -10% | 0% | -4%
O=C(O)c1cccc(Cn2c(Cl)c(/C=N/NC(=O)c3ccccc3Cl)sc2=O)c1 | -23% | 1% | -5%
COC(=O)c1ccc(/C=C/C(=O)OCC(=O)Nc2ncc(Cl)cc2Cl)cc1 | -28% | -7% | -5%
CCOCc1cc(CN2CCN(c3ccccc3OC)CC2)c(O)c2ncccc12 | x | 19% | u
Cc1ccc(-c2cc3c(N4CCN(c5cc(C)ccc5C)CC4)nccn3n2)cc1 | x | 18% | 2%
CCC(C)NC(=O)CS(=O)Cc1nc(-c2cccc(C)c2)oc1C (stereo not drawn) | 45% | -6% | 25µM*
COc1ccc(-c2noc(CCCC(=O)Nc3cccc(Cl)c3C)n2)cc1 | x | 22% | -1%
COc1ccc(NC(=O)CSC2CC(=O)N(c3ccc4c(c3)OCCO4)C2=O)cc1 (stereo not drawn) | -22% | -10% | 45µM*
Cc1cccc(NC(=S)NC(=O)/C=C/c2ccco2)c1 | -41% | 4% | x
Cc1ccccc1Cc1c(C)nc2c(C(=O)NCc3ccco3)cnn2c1C | 19% | -4% | 22µM*
CCCCN1C(=O)NC(=O)/C(=C/c2cnc(SC)nc2)C1=O | -18% | 2% | 7.1µM*
C=C1C(=O)O[C@@H]2C[C@@H](C)[C@@H]3C=CC(=O)[C@@]3(C)[C@@H](OC(=O)CC(=O)O[C@H]3[C@@H]4C(=C)C(=O)O[C@@H]4C[C@@H](C)[C@@H]4C=CC(=O)[C@]43C)[C@H]12 | 127% | 0% | 1.1µM*
SMILES | AmpC no deterg | AmpC detergent | Sm TGR block
C#CCOCCOCCOCCNc1nc(N2CCOCC2)nc(N2CCN(C(=O)CCCCCCCCCCNC(=O)Cn3cc(CCCCCN)nn3)CC2)n1 | 189% | u | u
CC(=O)N1CCc2c(sc3c2c(=O)n(-c2ccccc2C)c(=O)n3CC(=O)Nc2ccccc2)C1 | x | -2% | -11%
COc1ccc(-c2cc3ccc(O)c(CN4CCOCC4)c3oc2=O)cc1 | x | 2% | -7%
Cc1nc2c(c(=O)n1CCC1=CCCCC1)c1nc3ccccc3nc1n2/N=C/c1ccco1 | 1% | 1% | 11µM*
CCC(=O)N(CC)C1=C(O)c2ccccc2C(=O)C1=O | 27% | -5% | 0.28µM*
COCCn1nnnc1C(c1ccccc1OC)N1CCN(c2ccccc2F)CC1 (stereo not drawn) | 79% | -10% | 0%
O=C(CCS(=O)(=O)c1ccccc1)Nc1nncs1 | -23% | 6% | 20µM*
O=C(CN1CCCN(Cc2cccc(F)c2)S1(=O)=O)Nc1ccc2c(c1)OCCO2 | x | 5% | 5%
Cc1onc(-c2c(F)cccc2Cl)c1C(=O)ONC(=O)c1ccco1 | -11% | -3% | 13µM*
COc1cc(OC)c(NC(=O)NC(C)c2c(-n3cccc3)sc(C)c2C)cc1Cl (stereo not drawn) | x | -3% | -7%
CCOc1cccc(N2C(=O)CC(NNC(=O)c3ccc(Br)o3)C2=O)c1 (stereo not drawn) | -22% | 2% | 25µM*
O=C(NC(NNc1ccc([N+](=O)[O-])cc1)(C(F)(F)F)C(F)(F)F)c1ccccc1Cl | -26% | -7% | u
Cc1cc(C(=O)OCC(=O)NC2CCCCC2C)c2ccccc2n1 (stereo not drawn) | 1% | x | x
Cc1ccc(CN(Cc2ccco2)C(=O)c2ccccc2Cl)o1 | x | 21% | 0%
COc1ccc(F)cc1S(=O)(=O)NCC1CCCO1 (stereo not drawn) | -11% | -14% | 5%
